# Measurements from the supplement of paper PMC3334620.
# The full ranking holds about 33,000 sequences; the median of “E-score (-0.5 to 0.5)” is about -0.012, and the highest 2% start at about 0.29. This is one part of a sample in which the highest values are shown more often than they occur.
# Target: T1, Ybr033w (UniProt P38073)
# T1 sequence: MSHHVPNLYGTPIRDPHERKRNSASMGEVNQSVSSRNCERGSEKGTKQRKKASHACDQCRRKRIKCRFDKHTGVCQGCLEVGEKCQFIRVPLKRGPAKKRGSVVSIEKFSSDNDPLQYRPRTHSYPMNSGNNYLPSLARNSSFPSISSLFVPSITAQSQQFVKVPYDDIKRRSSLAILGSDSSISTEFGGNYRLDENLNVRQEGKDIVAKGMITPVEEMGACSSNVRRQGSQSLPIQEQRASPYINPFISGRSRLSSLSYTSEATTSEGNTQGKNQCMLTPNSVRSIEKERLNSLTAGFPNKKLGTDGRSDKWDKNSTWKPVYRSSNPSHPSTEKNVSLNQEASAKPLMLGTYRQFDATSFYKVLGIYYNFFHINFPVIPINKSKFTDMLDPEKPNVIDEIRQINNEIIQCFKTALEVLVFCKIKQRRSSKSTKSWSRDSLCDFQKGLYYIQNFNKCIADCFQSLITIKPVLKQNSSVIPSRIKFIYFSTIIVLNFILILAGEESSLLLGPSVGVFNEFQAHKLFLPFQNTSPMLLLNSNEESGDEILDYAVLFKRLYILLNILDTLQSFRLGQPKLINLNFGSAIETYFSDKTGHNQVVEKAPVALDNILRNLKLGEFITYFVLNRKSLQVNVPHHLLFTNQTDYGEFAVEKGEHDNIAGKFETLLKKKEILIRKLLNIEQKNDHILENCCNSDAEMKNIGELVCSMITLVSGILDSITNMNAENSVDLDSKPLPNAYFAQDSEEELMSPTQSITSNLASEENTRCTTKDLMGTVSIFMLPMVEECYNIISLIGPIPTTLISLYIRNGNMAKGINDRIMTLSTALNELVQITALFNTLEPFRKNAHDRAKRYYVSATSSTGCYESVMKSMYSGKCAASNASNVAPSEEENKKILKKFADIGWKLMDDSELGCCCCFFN
# Assay: PBM E-score (8-mer binding enrichment) (E-score (-0.5 to 0.5)); higher = stronger / more preferred TF binding
# Conditions: protein concentration: 200 nM; construct: GST-full length
# Protocol: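 Universal 'all 10-mer' protein binding microarrays (Agilent AMADID 015681) probed with GST-tagged S. cerevisiae TFs (full-length or DBD) made by in vitro transcription/translation (PURExpress), about 100-200 nM. Bound TF was detected with fluorescent anti-GST. Each ungapped 8-mer (which stands for itself and its reverse complement) is scored by the PBM enrichment score (E-score), a modified Wilcoxon-Mann-Whitney statistic from -0.5 to +0.5, computed with the Universal PBM Analysis Suite. Scale: above 0.35 generally sequence-specific binding.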
row,Sequence,PBM E-score
1,CTTTATTC,0.192
2,ACTGCCAT,0.00233
3,AAATACTC,0.316
4,ATTTTATG,0.186
5,AACCCTAG,-0.0236
6,AAGCCCTA,-0.124
7,ACTTTATG,0.132
8,CGGAAGAA,0.462
9,ACTTGTTC,0.25
10,CGTAATAA,0.154
11,CCAAATTA,0.269
12,AGTAGATC,0.164
13,CGTATAAC,0.0815
14,AATTAGCG,0.161
15,AATCTTCT,0.132
16,CAAATCCG,0.0419
17,AAAATTAG,0.179
18,TATATAAA,0.282
19,AGCGATTG,-0.0938
20,ATTTGTTA,0.185
21,ATAATGAT,0.203
22,CGAAGAAC,0.145
23,TAGAAAGA,-0.0722
24,AGGATTCA,0.114
25,CTAGTAAA,0.242

row,Sequence,PBM E-score
1,ACAATATC,0.293
2,CCCATCCA,-0.158
3,TCTTGAAA,0.319
4,TGGAAGAA,0.347
5,AGCATAAA,0.141
6,GCATAATA,0.198
7,AAAATGGT,0.319
8,CCGGATCA,0.345
9,GATTTCCC,0.0546
10,CCTGCCCG,-0.354
11,CCGGAACC,-0.16
12,ATAAGGAC,-0.0427
13,CGGACACA,-0.152
14,TTACAAAA,0.268
15,CAAAATTC,0.308
16,CATTAACA,0.139
17,AGCAGAGC,-0.0843
18,GGATAACA,0.0661
19,CTTGTGCC,-0.354
20,AAGAGGGG,-0.226
21,AGGAAAAG,0.038
22,AAATTATC,0.418
23,CCGAAGGC,-0.11
24,AGTTGTTG,0.123
25,GTCGGCCA,-0.277

row,Sequence,PBM E-score
1,ATTAAACG,0.27
2,CACTTTAG,0.112
3,AGATGCAG,0.0243
4,AATGATCC,0.421
5,CAATGCTA,0.115
6,GAATAAAA,0.207
7,CGAACAAC,0.077
8,CGTTAATC,0.248
9,GTACCCAC,-0.116
10,ACATCGCT,-0.101
11,ATACAAAC,0.306
12,ATTTTACG,0.328
13,ATAGCCAT,0.0973
14,GCCCTCTA,-0.176
15,CCTGCACG,-0.159
16,ACGGAACT,0.0148
17,ACAAAAAA,0.18
18,GCAAATTA,0.106
19,TCGACCGA,-0.0438
20,CTTATATA,0.334
21,TAACTATA,0.242
22,CGTCAAAA,0.108
23,ACATGATC,0.122
24,ACGGGAAT,0.0676
25,CCCACCTC,-0.244

row,Sequence,PBM E-score
1,AATTATCA,0.324
2,AAAGCTTC,-0.0172
3,AATGATTA,0.251
4,TAGATTCA,0.0876
5,CTACAAAA,0.00298
6,AAAATTTT,0.293
7,GTCCACAA,0.0077
8,GAGAAAAA,0.155
9,CGGAATAC,0.186
10,ATATCCAC,0.145
11,GACATTTA,-0.045
12,CAGGGAAC,0.0159
13,TCCAGACA,-0.127
14,CATTGATC,0.236
15,TTCAAAAA,0.239
16,GAAATTGA,0.289
17,CGGAATTC,0.0496
18,ACCAGGTA,-0.225
19,ATGGAAAT,0.175
20,ACAAAAAT,0.308
21,ACATGTTC,0.0642
22,GCTATTAC,-0.0504
23,ATTAACCG,0.295
24,CTATCAGA,-0.0376
25,AGGGTGAT,-0.055

row,Sequence,PBM E-score
1,GTATCAGA,0.106
2,CACTTGCA,-0.0412
3,CCTGAATA,0.186
4,GTGGCTAA,0.0232
5,ATCATGAC,0.0647
6,AAGGATTG,0.126
7,ATCTTTTA,0.236
8,CCGGATTA,0.34
9,ATGAAGAA,0.126
10,AGAACGTA,0.0159
11,GTAATCTA,0.207
12,CCCGAGGC,-0.329
13,CGTAGATA,0.0341
14,GTGTAAAC,-0.00524
15,ATTATCCC,0.321
16,CGGGGGAG,-0.329
17,AATCCTAA,0.0561
18,GGGAAGAA,0.256
19,GATAATGC,0.115
20,CTATTCCA,0.17
21,AGTTAATG,0.216
22,CGATCAAC,-0.144
23,CAAAAATC,0.236
24,GGATGAAC,0.292
25,CGAATTAA,0.112

row,Sequence,PBM E-score
1,CGAACATA,0.2
2,GTGTTAGA,0.0758
3,GTTCTGCA,-0.173
4,AGCTGAAT,0.135
5,AATAGTAA,0.239
6,AAGTCCAC,-0.0692
7,AGAAATAT,0.299
8,AACATAAT,0.295
9,ATTGATGG,0.213
10,AATATTGT,0.298
11,GGCCAATA,-0.0498
12,CGGGAAAA,0.298
13,ACCCTACT,0.0025
14,AGAACATA,0.192
15,AATGCAAA,0.274
16,TACTACCA,0.106
17,GTGGTCGA,-0.198
18,CCCACAAC,-0.108
19,GTGCGACA,-0.235
20,CAGCGAAC,0.0498
21,AAGGAAAA,0.398
22,AAAAATGA,0.233
23,TAATTCTA,0.288
24,GGAACATA,0.313
25,GTCTAATA,0.0847

row,Sequence,PBM E-score
1,AAAGCTTG,0.147
2,ATGTATTA,0.293
3,GAAGGCTA,0.0975
4,TGTATTAA,0.272
5,GGAAAATA,0.414
6,AATCTTTC,0.00719
7,AAATTCAA,0.288
8,GACGGTCC,-0.273
9,CGTACTGC,-0.151
10,TATACAAA,0.356
11,AGAGTCTA,-0.16
12,CGGGGCGA,-0.145
13,CTGGCAGA,-0.00651
14,GAATACTC,0.0489
15,GACATTAA,0.166
16,GACGATTA,-0.0748
17,GCGGAAGA,0.236
18,AACTTAAT,0.314
19,AGTTATTG,0.223
20,AAGCAAAA,0.13
21,CCGGGTCG,-0.279
22,AAGAAATT,0.281
